{"source": "PubChem BioAssay (Tox21)", "note": "Results filed as inconclusive are left out. The source made the active and inactive calls. Calls follow the shape of the dose curve; as a rule, active = well fitted cell-killing curve with a large enough effect in the repeat runs; inconclusive = weak or mixed curves, or effect the other way; inactive = flat fitted curve, though single readings scatter. % is scaled to controls: 0 for no effect and ±100 for the full control effect.", "data": [{"experiment": "cAMP Responsive Elements (CRE) small molecule antagonists, cell-based qHTS assay: qHTS cell viability counter screen (AID 2060913); also: nearly all actives have a fitted effect of over 40% in size", "settings": "CRE-bla HEK293T viability, CellTiter-Glo luminescence, 5 h; series mostly up to 92.4 µM; viability change, negative = cytotoxic: at the top concentration", "procedure,_shortened": "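Cytotoxicity counter screen multiplexed with the CRE-bla antagonist read: HEK293T cells in DMEM with dialyzed FBS and 25 mM HEPES were treated 3 hrs under 0.25 uM final NKH477, then viability measured by CellTiter-Glo luminescence.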", "values": [{"smiles": "O=S(=O)(O)c1cc(S(=O)(=O)O)c2ccc3c(S(=O)(=O)O)cc(S(=O)(=O)O)c4ccc1c2c43", "viability change, negative = cytotoxic": "3.35% [at 18.9 µM] (inactive)"}, {"smiles": "CCCCCCCCCCCCCCCCC(C(=O)O)C(O)(CC(=O)O)C(=O)O", "note": "(stereo not given)", "viability change, negative = cytotoxic": "-10.5% [at 42.5 µM] (inactive)"}, {"smiles": "O=C1OC(=O)c2cc([N+](=O)[O-])ccc21", "viability change, negative = cytotoxic": "-5.36% (inactive)"}, {"smiles": "CC(C)C(=O)OCC(C)(C)C(O)C(C)C", "note": "(stereo not given)", "viability change, negative = cytotoxic": "4.92% (inactive)"}, {"smiles": "CCSC(=O)N(CC)CC", "viability change, negative = cytotoxic": "1.21% (inactive)"}, {"smiles": "NC/C=C/C(=O)O", "viability change, negative = cytotoxic": "-3.05% [at 42.5 µM] (inactive)"}, {"smiles": "C=C(C)C(=O)OCCOP(=O)(O)O", "viability change, negative = cytotoxic": "-2.92% (inactive)"}, {"smiles": "COC(=O)[C@@H]1CC2=CC(=O)CC[C@]2(C)[C@@]23O[C@@H]2C[C@@]2(C)[C@@H](CC[C@@]24CCC(=O)O4)[C@H]13", "viability change, negative = cytotoxic": "1.48% [at 42.5 µM] (inactive)"}, {"smiles": "Nc1nc(=S)c2[nH]cnc2[nH]1", "viability change, negative = cytotoxic": "-13% (inactive)"}, {"smiles": "CCCCCO", "viability change, negative = cytotoxic": "0.772% (inactive)"}, {"smiles": "O=S(=O)(O)c1ccc2cc(O)ccc2c1", "Potency": "inactive"}, {"smiles": "CCN(CC)c1ccc2c(c1)Oc1cc(N(CC)CC)ccc1C21OC(=O)c2ccccc21", "viability change, negative = cytotoxic": "16.3% [at 42.5 µM] (inactive)"}, {"smiles": "CC(C)(C)OC(=O)N1C[C@@H](F)C[C@H]1C(=O)O", "viability change, negative = cytotoxic": "-23.2% (inactive)"}, {"smiles": "Cn1c(=O)cc(Oc2ccc(F)cc2F)c2cnc(NCC(C)(C)O)nc21", "viability change, negative = cytotoxic": "-3.43% (inactive)"}, {"smiles": "C=CCOc1c(Br)cc(Br)cc1Br", "viability change, negative = cytotoxic": "-6.59% (inactive)"}, {"smiles": "O=C(O)c1ccccc1Nc1cccc(C(F)(F)F)c1", "Potency": "inactive"}, {"smiles": "CC(C)(C)c1cc(CCC(=O)OCCSCCOC(=O)CCc2cc(C(C)(C)C)c(O)c(C(C)(C)C)c2)cc(C(C)(C)C)c1O", "viability change, negative = cytotoxic": "8.95% [at 42.5 µM] (inactive)"}, {"smiles": "O=C(C(=O)c1ccccc1)c1ccccc1", "viability change, negative = cytotoxic": "2.12% (inactive)"}, {"smiles": "CC(C)(C)C(=O)C1C(=O)c2ccccc2C1=O", "Potency": "inactive"}, {"smiles": "CCC(C)COC(C)=O", "note": "(stereo not given)", "viability change, negative = cytotoxic": "1.29% (inactive)"}, {"smiles": "C1CCC2=NCCCN2CC1", "viability change, negative = cytotoxic": "7.19% (inactive)"}, {"smiles": "C=Cc1ccccc1", "viability change, negative = cytotoxic": "6.5% (inactive)"}, {"smiles": "Nc1ccc(S(=O)(=O)Nc2nccs2)cc1", "Potency": "inactive"}, {"smiles": "COc1ccc2cccc(CCNC(C)=O)c2c1", "viability change, negative = cytotoxic": "-1.08% [at 42.5 µM] (inactive)"}, {"smiles": "O=C1OC(=O)C2CCCCC12", "note": "(stereo not given)", "viability change, negative = cytotoxic": "3.63% (inactive)"}, {"smiles": "Cc1cccc(OCCOc2cccc(C)c2)c1", "viability change, negative = cytotoxic": "0.278% (inactive)"}, {"smiles": "O=[N+]([O-])c1ccc(CCO)cc1", "viability change, negative = cytotoxic": "0.701% (inactive)"}, {"smiles": "CCCCC(CC)COC(=O)COc1cc(Cl)c(Cl)cc1Cl", "note": "(stereo not given)", "viability change, negative = cytotoxic": "-0.0806% (inactive)"}, {"smiles": "CC1=CCC(C(C)C)C=C1", "note": "(stereo not given)", "viability change, negative = cytotoxic": "-1.38% (inactive)"}, {"smiles": "O=C(O)c1ccccc1-c1ccc(C(F)(F)F)cc1", "viability change, negative = cytotoxic": "0.598% [at 42.5 µM] (inactive)"}, {"smiles": "CC(=O)CC(C)=O", "viability change, negative = cytotoxic": "0.131% (inactive)"}, {"smiles": "CN(C)C(C)(C)CO", "viability change, negative = cytotoxic": "6.89% (inactive)"}, {"smiles": "C=CCOC(=O)c1ccccc1C(=O)OCC=C", "Potency": "inactive"}, {"smiles": "CC(C)(C)c1nnc(NS(=O)(=O)c2ccc(N)cc2)s1", "viability change, negative = cytotoxic": "-1.02% [at 42.5 µM] (inactive)"}, {"smiles": "Cc1ccc2cccnc2c1", "viability change, negative = cytotoxic": "1.44% (inactive)"}, {"smiles": "OCCN1CN(CCO)CN(CCO)C1", "viability change, negative = cytotoxic": "-0.0633% (inactive)"}, {"smiles": "CCCC(C)C(=O)OCC", "note": "(stereo not given)", "viability change, negative = cytotoxic": "4.64% (inactive)"}, {"smiles": "NCC(=O)CCC(=O)O", "viability change, negative = cytotoxic": "-7.33% [at 42.5 µM] (inactive)"}, {"smiles": "CC(CO)CO", "viability change, negative = cytotoxic": "-0.845% (inactive)"}, {"smiles": "CCc1nccnc1CC", "viability change, negative = cytotoxic": "0.102% [at 18.9 µM] (inactive)"}]}]}
